# Screens (PubChem)
# TMEM16A inh = TMEM16A chloride channel inhibitors, primary screen, cell-based, HTS | HEK293 TMEM16A/YFP iodide influx fluorescence, ionomycin | normalized B-score (activity score, 25-100; higher = stronger inhibition) at 10 µM | 310,000 tested, 1.2% active;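 active = ratio plate-corrected score three or more library SD toward inhibition, starting fluorescence score within five deviations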;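 note: score derived from kinetic fluorescence span divided by baseline fluorescence per well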
# Target sequence (Q8BHY3 whole entry, looked up): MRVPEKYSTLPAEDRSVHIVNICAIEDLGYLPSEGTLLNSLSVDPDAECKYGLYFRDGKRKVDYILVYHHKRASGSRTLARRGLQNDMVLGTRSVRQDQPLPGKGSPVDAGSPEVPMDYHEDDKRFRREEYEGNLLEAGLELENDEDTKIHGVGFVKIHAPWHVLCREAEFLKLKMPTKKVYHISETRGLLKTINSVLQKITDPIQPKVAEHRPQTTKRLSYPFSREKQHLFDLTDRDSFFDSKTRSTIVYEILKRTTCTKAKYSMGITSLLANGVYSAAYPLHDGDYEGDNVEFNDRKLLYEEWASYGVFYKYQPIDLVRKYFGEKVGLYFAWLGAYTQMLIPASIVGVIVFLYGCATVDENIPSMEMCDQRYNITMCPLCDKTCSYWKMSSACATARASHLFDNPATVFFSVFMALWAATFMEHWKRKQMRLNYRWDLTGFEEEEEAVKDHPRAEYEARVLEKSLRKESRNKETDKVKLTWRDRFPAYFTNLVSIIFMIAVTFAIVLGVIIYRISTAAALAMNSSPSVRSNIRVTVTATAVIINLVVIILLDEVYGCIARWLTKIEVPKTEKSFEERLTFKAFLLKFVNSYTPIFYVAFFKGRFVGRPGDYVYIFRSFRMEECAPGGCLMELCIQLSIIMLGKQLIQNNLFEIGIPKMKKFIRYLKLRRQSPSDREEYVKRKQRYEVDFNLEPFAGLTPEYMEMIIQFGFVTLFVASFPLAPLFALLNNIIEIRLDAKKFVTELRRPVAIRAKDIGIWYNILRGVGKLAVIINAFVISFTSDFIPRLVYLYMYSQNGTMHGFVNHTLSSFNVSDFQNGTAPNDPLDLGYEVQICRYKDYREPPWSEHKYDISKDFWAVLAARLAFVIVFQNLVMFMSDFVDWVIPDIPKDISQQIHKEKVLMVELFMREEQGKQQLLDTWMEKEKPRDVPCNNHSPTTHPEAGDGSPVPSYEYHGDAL
# CHO-K1 Ca ag = counter-screen for M1 agonists: effect in parental CHO-K1 cells; Fluo-8 calcium fluorescence; scaled to maximal ATP response, vehicle zero; activation, % at 3 µM; 360,000 tested, 0.48% active; in the data active = activation above about 15%;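 note: untransfected CHO-K1 host cells lacking M1 receptor as counterscreen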
# CHO-K1 Ca antag = nonselective inhibitor or artifact in parental CHO-K1 cells; 360,000 tested, 0.6% active; inhibition, % at 3 µM; ATP-induced calcium, Fluo-8 fluorescence;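 active = inhibition above a per-plate cutoff, the plate's mean sample inhibition plus 3 SD, cut at about 24% in these data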;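 note: 0% = DMSO plus EC80 ATP and 100% = DMSO alone without ATP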
# NTR1 ag = agonists of human NTR1, primary screen, imaging, U2OS cells, beta-arrestin-GFP, high content. NTR1-U2OS beta-arrestin-GFP spot imaging, agonist mode. activation, % at 20 µM. 330,000 tested, 0.17% active. AID 493036, 2011;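 active = activation at or above 40% of the spot to cytoplasm intensity ratio, with at least 20 cells analyzed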;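 note: 0% = DMSO without peptide and 100% = 100 nM NTR1 peptide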
# ANO1 activ = TMEM16A chloride channel activators or potentiators, primary screen, cell-based, HTS. Anoctamin-1 (Mus musculus), Q8BHY3. HEK293 TMEM16A/YFP-H148Q/I152L, iodide quench fluorescence; active compounds read low. B-score at 10 µM. 340,000 tested, 0.3% active. AID 623877, 2012;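 active = fluorescence-ratio B-score plate-corrected deviation score at least 3 library SD below zero, with starting fluorescence score within 5 deviations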;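 note: channel opened by trigger with iodide after compound preincubation; score built on the fluorescence ratio of max minus min over baseline; more negative score means more quench and so TMEM16A activation or potentiation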
# M1 PAM parental = nonselective calcium activators in parental CHO-K1 cells, primary screen, counter-screen for M1 PAM project, cell-based, Fluo-8 calcium fluorescence, full deck, 1536-well. ATP EC20; 0% at ATP EC20, 100% at ATP max. activation, % at 3 µM. 360,000 tested, 0.02% active. AID 602247, 2012;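 active = activation above the run cutoff, the mean activation of all test compounds plus 3 SD, cut at about 40% in these data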;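 note: peak over basal fluorescence ratio in a 140 s read after ATP addition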
# NTR1 ag confirm = NTR1 agonists, single-dose retest, confirmation, imaging, U2OS cells, beta-arrestin-GFP, single concentration; shares compounds with NTR1 ag; NTR1-U2OS beta-arrestin-GFP translocation imaging; activation, % at 20 µM; 480 tested, 38% active; AID 504550, 2011;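 active = mean activation at 20 µM of at least 40%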;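 note: 0% = DMSO without peptide and 100% = 100 nM NTR1 peptide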
# TMEM16A reconf = TMEM16A chloride channel inhibitors, confirmation, cell-based, re-confirmation. HEK293 TMEM16A/YFP-H148Q, iodide quench fluorescence; ionomycin added to raise cell calcium. shares compounds with TMEM16A inh. 2,300 tested, 39% active. inhibition, % at 10 µM;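 active = mean duplicate percent inhibition, scaled so buffer wells are 0 and the reference blocker 100, over three buffer SD above buffer mean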
# HEK293 Ca mobil = calcium mobilization in TMEM16A/YFP HEK293 cells, confirmation, counter-screen for TMEM16A inhibitor project | shares compounds with TMEM16A inh | Fluo4 calcium mobilization | calcium response (% of ionomycin), % at 10 µM | 2,300 tested, 2% active | AID 652231, 2013;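 active = duplicate-averaged calcium signal over 20% of the ionomycin maximum, relative to buffer baseline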;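 note: each well's signal is peak minus trough fluorescence divided by its pre-addition baseline; 0% = buffer wells and 100% = ionomycin wells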
# Parental YFP cnt = iodide YFP quench changes in parental YFP-HEK293, counter-screen for TMEM16A inhibitor project, cell-based; 2,300 tested, under 10 active; YFP ratio F(max-min)/F0 at 10 µM; AID 652233, 2013; shares compounds with TMEM16A inh; ionomycin;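 active = yellow fluorescent protein signal ratio exceeding the buffer control mean by over 5 SD of those controls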;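 note: ratio is mean of duplicate wells from kinetic YFP trace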
# ClC-1 inh = ClC-1 chloride channel inhibition, selectivity assay for TMEM16A inhibitor project, cell-based, voltage-dependent ClC-1; shares compounds with TMEM16A inh; CHO ClC-1-YFP, iodide influx fluorescence quench; iodide control reads 0, buffer control 100; ratio percent, % at 10 µM; 2,300 tested, under 10 active; AID 652236, 2013;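 active = duplicate-mean ratio percent above the mean of iodide-only control wells, which defines zero, plus 5 of their SD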;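 note: higher percent means stronger block of ClC-1 iodide influx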
# * = called active by the depositor; i = inactive; nt = not tested or not shown. Compounds with a hit are over-represented: about 2.2% of the library has one in this group of screens.
SMILES,TMEM16A inh,CHO-K1 Ca ag,CHO-K1 Ca antag,NTR1 ag,ANO1 activ,M1 PAM parental,NTR1 ag confirm,others
CC(C)S(=O)(=O)c1csc(NC(=O)Nc2cc(Cl)ccc2Cl)c1Cl,i,0.5,-3.7,41.8*,i,12.4,12.2,
CCCCn1c(N)c(-c2nc3ccccc3s2)c2c([N+](=O)[O-])nn(C)c(=O)c21,i,0.6,-8.4,61.0*,i,7.8,5.3,
O=C1CCCN2N=C(SCC(=O)Nc3ccccc3C(F)(F)F)SC2=N1,i,0.6,-6.3,3.0,i,-7.6,nt,
Cc1ccc2[nH]c(C(=O)N3CCCCC3)cc2c1,i,0.3,-3.4,0.2,i,8.0,nt,
Cc1ccc(-c2nc3cccnc3o2)cc1NC(=O)COc1ccc(C(C)(C)C)cc1,25*,7.5,10.3,61.6*,i,12.5,22.3,TMEM16A reconf=i;HEK293 Ca mobil=21.0%*;Parental YFP cnt=-1.03;ClC-1 inh=-18.0
O=C(NC(c1ccc(Cl)cc1)c1cnccn1)C1CCN(CCCc2ccccc2)CC1 (stereo not given),nt,0.8,-2.8,nt,nt,18.2,nt,
CC(C)CN(C(=O)c1cccc(F)c1)c1c(N)n(CC(C)C)c(=O)[nH]c1=O,i,0.0,-1.0,42.4*,i,9.8,-1.0,
COc1ccc(CNCC(O)COc2ccc(C(C)(C)c3ccccc3)cc2)cc1 (stereo not given),25*,1.5,3.1,49.7*,i,-6.6,6.3,TMEM16A reconf=26.0%*;HEK293 Ca mobil=i;Parental YFP cnt=-1.3;ClC-1 inh=-13.5
O=C(c1cc(C2CC2)nc2ccccc12)N1N=C(C(F)F)CC1(O)C(F)F (stereo not given),i,1.6,-2.4,2.0,i,5.4,nt,
CC(=O)Nc1ccc(Nc2nc(C)c([N+](=O)[O-])c(Nc3ccccc3)n2)cc1,i,3.8,3.3,45.6*,i,7.7,27.9,
OC(CNCCc1ccc(C(F)(F)F)cc1)COc1ccc2ccccc2c1 (stereo not given),i,1.8,-2.4,50.7*,i,12.4,7.2,
CCOc1cccc(/C=C/c2ccc3cccc(O)c3n2)c1OC,i,4.2,3.3,78.7*,i,1.4,5.6,
C=CCn1c(SC(C)C(=O)NCc2ccc3c(c2)OCO3)nc2scc(-c3ccccc3)c2c1=O (stereo not given),100*,0.9,-11.2,2.9,i,-2.6,nt,TMEM16A reconf=i;HEK293 Ca mobil=i;Parental YFP cnt=-1.16;ClC-1 inh=-7.0
Cc1cccc(NC(=O)c2nc[nH]c2C(=O)N[C@H](C)c2ccccc2)c1,nt,0.2,-13.3,47.6*,i,-2.3,13.1,
Cc1c(/C=N/NC(=O)c2ccccc2O)c2ccccn2c1C(=O)c1ccc(F)cc1,100*,2.8,2.1,114.3*,i,0.9,17.3,TMEM16A reconf=33.5%*;HEK293 Ca mobil=i;Parental YFP cnt=-0.92;ClC-1 inh=-14.5
CCSc1ccc2c(c1)N(CCCN1CCN(C)CC1)c1ccccc1S2,i,2.8,6.6,43.4*,i,13.7,9.2,
CCCNc1c(NS(=O)(=O)c2cccs2)c(=O)oc2ccccc12,i,1.3,-16.6,0.5,i,17.1,nt,
NNC(=O)c1ccc(CSc2nc3ccccc3s2)cc1,i,4.4,-9.3,2.2,i,19.3,nt,
CCOC(=O)c1sc(Nc2nc3c(OC)cccc3s2)nc1C,100*,1.0,8.1,54.6*,i,8.9,26.1,
COc1ccc(NS(=O)(=O)c2ccc(NS(=O)(=O)c3cccc(C(=O)O)c3)cc2)cc1,i,0.0,-0.8,-1.5,i,-15.2,nt,
O=C(Nc1ccc2oc(-c3ccccc3F)nc2c1)c1ccc2c(c1)OCCO2,100*,8.1,-16.1,45.9*,i,8.5,53.0*,TMEM16A reconf=17.0%*;HEK293 Ca mobil=i;Parental YFP cnt=-1.04;ClC-1 inh=-14.0
O=C(NCc1cccnc1)C(=O)NCC1OCCN1S(=O)(=O)c1ccccc1 (stereo not given),i,0.0,-2.2,2.9,i,9.1,nt,
COc1ccc(CC(=O)Nc2cccc(-c3nnc(-c4cccc(C)c4)o3)c2)cc1OC,100*,7.3,5.2,40.7*,i,4.4,57.8*,
C[C@@H]1CN([C@H](C)CO)C(=O)c2c(c3ccccc3n2C)-c2ccccc2CO[C@H]1CN(C)S(=O)(=O)c1cn(C)cn1,nt,0.6,-2.4,nt,nt,-5.3,nt,
O=C(CN1C(=O)C(=O)N(C2CCCC2)C1=O)Nc1ccc(OC(F)F)cc1,nt,0.3,-2.9,0.8,i,-8.0,nt,
SMILES,TMEM16A inh,CHO-K1 Ca ag,CHO-K1 Ca antag,NTR1 ag,ANO1 activ,M1 PAM parental,NTR1 ag confirm,others
CC(C)(C)OC(=O)NCc1ccc(CNC(=O)c2[nH]cnc2C(=O)NCC(=O)OCc2ccccc2)cc1,i,12.6,10.2,55.5*,i,-5.0,30.6,
CCOC(=O)c1csc(Nc2nc3ccc(F)cc3s2)n1,100*,0.7,-11.1,6.3,i,18.3,nt,TMEM16A reconf=i;HEK293 Ca mobil=i;Parental YFP cnt=-1.04;ClC-1 inh=-15.0
CCN(CCNCC(O)COc1ccccc1C(C)C)c1cccc(C)c1 (stereo not given),i,11.3,16.2,53.5*,i,3.6,15.3,TMEM16A reconf=33.5%*;HEK293 Ca mobil=i;Parental YFP cnt=-1.01;ClC-1 inh=-15.5
CC(C)C[C@@H](CN)NC(=O)c1nc[nH]c1C(=O)N[C@@H](C)C(=O)CNC[C@H](C)NC(=O)c1nc[nH]c1C(=O)N[C@@H](C)C(=O)O,nt,0.6,-9.3,nt,nt,15.5,nt,
O=C1OCCC1Sc1nnc(-c2ccccc2)o1 (stereo not given),i,-0.2,1.4,0.6,nt,-6.0,nt,
OCC[C@@H]1C[C@H](O)[C@@H](O)[C@]2(OCc3cc(Cl)ccc32)O1,nt,-0.2,21.4,nt,nt,0.4,nt,
